Compound activity from PubChem.
In the library only some 2.1% were active in any assay of this set; here they are far more common.
NSD2 HMT inh = inhibitors of human histone methyltransferase NSD2; O96028; hit rate 0.54% among 310,000; NSD2 peptide methylation, AlphaScreen, 120 min; AID 743445; inhibition, % at 12.5 µM; in the data active means inhibition above about 50%
Target sequence (O96028 whole entry, looked up): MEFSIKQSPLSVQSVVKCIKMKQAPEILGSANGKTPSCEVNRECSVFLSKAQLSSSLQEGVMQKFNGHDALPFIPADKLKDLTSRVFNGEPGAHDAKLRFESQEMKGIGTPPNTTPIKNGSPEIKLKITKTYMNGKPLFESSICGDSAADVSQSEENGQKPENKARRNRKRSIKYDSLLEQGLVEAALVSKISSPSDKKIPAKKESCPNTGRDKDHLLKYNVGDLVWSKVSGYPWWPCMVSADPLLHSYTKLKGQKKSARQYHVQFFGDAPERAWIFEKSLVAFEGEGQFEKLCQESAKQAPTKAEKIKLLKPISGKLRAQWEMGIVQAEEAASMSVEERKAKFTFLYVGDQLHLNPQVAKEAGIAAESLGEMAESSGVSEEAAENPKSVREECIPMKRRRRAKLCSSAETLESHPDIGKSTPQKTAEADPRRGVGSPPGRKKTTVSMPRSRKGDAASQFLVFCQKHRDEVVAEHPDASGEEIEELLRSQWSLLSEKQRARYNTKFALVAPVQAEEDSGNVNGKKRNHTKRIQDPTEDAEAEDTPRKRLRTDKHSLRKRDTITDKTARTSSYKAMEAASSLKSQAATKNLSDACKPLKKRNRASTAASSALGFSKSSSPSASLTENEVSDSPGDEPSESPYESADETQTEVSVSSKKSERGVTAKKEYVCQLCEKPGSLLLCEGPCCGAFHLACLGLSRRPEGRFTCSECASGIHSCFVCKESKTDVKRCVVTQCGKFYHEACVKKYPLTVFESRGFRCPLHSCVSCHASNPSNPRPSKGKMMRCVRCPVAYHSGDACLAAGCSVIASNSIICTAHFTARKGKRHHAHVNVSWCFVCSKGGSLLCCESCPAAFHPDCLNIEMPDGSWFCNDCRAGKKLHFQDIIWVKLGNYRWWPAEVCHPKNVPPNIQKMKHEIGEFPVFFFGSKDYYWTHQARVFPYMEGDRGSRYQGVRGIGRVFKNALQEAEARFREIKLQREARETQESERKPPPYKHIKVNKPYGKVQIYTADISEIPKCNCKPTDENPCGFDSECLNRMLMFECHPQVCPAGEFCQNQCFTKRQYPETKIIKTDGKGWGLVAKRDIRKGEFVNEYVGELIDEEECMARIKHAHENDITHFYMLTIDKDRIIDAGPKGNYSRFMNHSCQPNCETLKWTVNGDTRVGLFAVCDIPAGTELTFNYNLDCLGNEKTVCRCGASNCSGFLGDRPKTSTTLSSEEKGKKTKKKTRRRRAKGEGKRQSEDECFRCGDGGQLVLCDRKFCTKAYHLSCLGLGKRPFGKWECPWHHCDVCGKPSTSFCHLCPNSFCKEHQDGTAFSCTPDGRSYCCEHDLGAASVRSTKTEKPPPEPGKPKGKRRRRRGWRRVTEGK
AF4-AF9 inh = MLL-AF4/AF9 protein interaction inhibition. AlphaScreen, biotin-AF4 peptide binding to FLAG-AF9. hit rate 0.47% among 350,000. inhibition, % at 10 µM;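 active means every replicate reaching a set inhibition limit, whatever the replicate mean, cut at about 25% in these data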
PGC1a acetyl inh = modulators of PGC1a acetylation. inhibition, % at 15.6 µM. hit rate 0.17% among 350,000. U2OS PGC1a acetylation, AlphaScreen anti-acetyl-lysine; with virally co-expressed GCN5 acetyltransferase;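 active means every replicate shows inhibition of at least 40%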
INS-1E GSIS act = GLuc luminescence reporter in INS-1E cells, primary screen for activators of glucose-dependent secretion of insulin; hit rate 0.61% among 370,000; activation, % at 16.6 µM; AID 743287; INS-1E GLuc reporter insulin secretion, 2-3 h;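 active means lowest replicate activation of at least 40%, so every replicate reaches that level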
Env fusion inh = HIV envelope-mediated fusion inhibition | AID 651610 | inhibition, % at 12.3 µM | HeLa-JRFL Env/CEM21 cell fusion, luciferase | hit rate 1.1% among 360,000;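 active means mean replicate inhibition score of at least 50 and every replicate individually at or above 50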
Numbers stand for hits; . = inactive; ? = inconclusive; / = no result shown; [ ] = dose if it differs, or a comment.

SMILES	NSD2 HMT inh	AF4-AF9 inh	PGC1a acetyl inh	INS-1E GSIS act	Env fusion inh
CC(=O)NC[C@H]1[C@@H](c2ccc(-c3ccccc3F)cc2)[C@@H](CO)N1C(=O)C1CC1	/	.	.	.	/
CCN1CCN(Cc2ccc(NC(=O)c3cc(NC(=O)c4cc5cccc(OC)c5o4)cc(OC)c3)cc2C(F)(F)F)CC1	/	.	.	.	.
O=C(NC(=S)Nc1cccc2ncccc12)c1ccco1	.	.	/	.	.
CC(C)CCN(C(=O)c1csnn1)C(C(=O)NC1CCCC1)c1ccc(F)cc1 (centres undefined)	.	.	/	.	76
COc1cccc(C2Nc3ccccc3C(=O)N2O)c1O (centres undefined)	.	/	.	.	/
CCN(CC)S(=O)(=O)c1ccc(Cl)c(C(=O)NC2CCN(Cc3ccccc3)CC2)c1	.	.	.	.	.
COc1ccc(C2CC(=O)Oc3c(C(CCN4CCCCC4)c4ccc(N(C)C)cc4)c(OC)cc(OC)c32)cc1 (centres undefined)	/	44	.	/	.
O=C1C(NS(=O)(=O)c2ccc(Cl)cc2)=C(N2CCCCC2)C(=O)c2ccccc21	/	40	/	.	.
Nc1ncnc2c(C3OC(CO)C(O)C3O)scc12 (centres undefined)	/	.	.	.	109
CC(C)(C)n1nc2c(c1NC(=O)Cc1ccc(F)cc1)CS(=O)(=O)C2	.	.	.	.	.
CN(C)c1ccc(/C=N/N2CCN(Cc3ccccc3Cl)CC2)cc1	.	31	.	.	.
Fc1ccccc1/C=N/N1CCN(Cc2ccccc2Cl)CC1	.	.	/	.	.
O=c1c(Sc2ccccc2)c(C(F)(F)F)[nH]n1-c1ccccc1	.	/	.	/	.
Cc1sc(NC(=O)Cc2ccc3c(c2)OCO3)nc1-c1ccc2c(c1)CCN2C(=O)c1ccccc1F	.	/	/	.	74
COc1cccc(NC(=O)N2CC(=O)N3[C@H](CO)[C@@H](c4ccc(Br)cc4)[C@H]3C2)c1	/	.	.	.	/
CC(=O)Nc1sc(N/N=C\c2ccc(O)cc2)nc1-c1cccs1	.	.	.	.	.
c1ccc2c(c1)OCC(c1nnc3n1-c1ccccc1SC3)O2 (centres undefined)	.	/	.	/	/
COc1ccc2c3c(n(C)c2c1)[C@@H](CO)N(C(=O)Nc1ccc(F)cc1)CC31CN(Cc2cccnc2)C1	/	27	/	.	.
O=C(Nc1cccc(C2=NCCN2)c1)Nc1cccc(C2=NCCN2)c1	/	?	.	/	.
COCCNC(=O)c1ccc2c(=O)n(CCOC)c(=O)[nH]c2c1	.	/	.	/	.
O=C(C[n+]1cc(-c2ccc(Cl)cc2)n2c1CCC2)Nc1nc(-c2ccc(F)cc2)cs1	.	.	/	.	.
CCCNC(=O)[C@@]1(C)c2ccccc2C(=O)N(Cc2ccc(OC(F)(F)F)cc2)[C@H]1c1ccc(CO)cc1	/	.	.	/	.
COc1ccc(C)cc1NC(=O)CCNS(=O)(=O)c1ccc2c(c1)CC(C)N2C(C)=O (centres undefined)	.	.	.	.	79
CCCCOCC1CN(CCCC)S(=O)(=O)c2c(Oc3ccc(C)cc3)cccc2O1 (centres undefined)	/	.	/	.	65.4
COc1ccc2c(c1)CCc1c(C(=O)Nc3cc(C)n(Cc4ccc(Cl)cc4)n3)noc1-2	.	/	.	47.1	.
SMILES	NSD2 HMT inh	AF4-AF9 inh	PGC1a acetyl inh	INS-1E GSIS act	Env fusion inh
C=CCc1c(Cl)nc(C)nc1NCc1ccccc1	.	.	.	.	59
CC(=O)Nc1nonc1-n1nnc(C(=O)NCc2ccccc2)c1C	.	/	/	/	.
C[C@@H]1CN([C@@H](C)CO)S(=O)(=O)c2ccc(C3=CCCCC3)cc2O[C@@H]1CN(C)S(=O)(=O)c1ccc(F)cc1	/	.	.	.	62[16.7 µM]
Cc1noc(C)c1S(=O)(=O)Nc1ccc2c(c1)CC(=O)N([C@H](C)CO)C[C@@H](C)[C@H](CN(C)S(=O)(=O)c1ccc(Cl)cc1)O2	/	.	.	.	.
COc1cc(CN2CCC(CO)(CCOc3ccccc3)CC2)cc(OC)c1	.	.	/	.	.
Clc1ccc(CN(Cc2ccccc2)C(c2cccs2)c2nnnn2C2CCCC2)cc1 (centres undefined)	.	/	/	/	94
Cc1nc2ccccn2c1C(=O)N/N=C/c1ccccc1	.	.	.	.	.
Cc1ccc(NS(=O)(=O)c2cc(C(=O)NCCSc3ccc(C)cc3)ccc2C)cc1	.	/	.	/	97
COc1ccc(/C=N/N2CCN(c3ccccc3OC)CC2)cc1OC	.	/	.	.	.
COc1ccc2c(c1)CCc1c(C(=O)NCCc3ccc(OC)c(OC)c3)noc1-2	.	/	.	/	59.2
Cc1ccc(Sc2ncccc2C(=O)NCc2cc([N+](=O)[O-])ccc2O)c(C)c1	.	.	.	.	.
COCOCCn1cc(CN2CCS(=O)(=O)N(Cc3ccc(-c4ccc(Cl)cc4)cc3)C(C)C2=O)nn1 (centres undefined)	/	.	.	.	57
COc1cc2c(c(OCC(=O)NC(C)C)c1)C(=O)O[C@@H](C)CCCC(=O)CCCCC2	.	.	.	.	88
CCOC(=O)N1CCN(S(=O)(=O)c2cc([N+](=O)[O-])ccc2C)CC1	.	.	.	.	.
C[C@H]1CN([C@@H](C)CO)C(=O)c2c(c3ccccc3n2C)-c2ccccc2CO[C@H]1CN(C)Cc1ccc(Cl)c(Cl)c1	/	.	.	.	/
O=C(Cc1ccc(S(=O)(=O)N2CCOCC2)s1)N1CCN(S(=O)(=O)c2ccccc2[N+](=O)[O-])CC1	.	.	/	.	.
C=C(C)CN(CC)c1nc(N)c2c(N)nc3c(c2c1C#N)CC(=O)N3C12CC3CC(CC(C3)C1)C2	.	/	/	.	80
O=C(Cn1nnc2ccccc2c1=O)NCCc1ccc(Cl)cc1Cl	.	.	/	.	.
COc1ccccc1NC(=O)CCCCCN1C(=O)c2cccc([N+](=O)[O-])c2C1=O	.	.	.	.	.
CN1C(=O)c2cc(NC(=O)c3cscn3)ccc2OC[C@H]2O[C@H](CC(=O)NCc3ccc(Cl)c(Cl)c3)CC[C@H]21	/	.	.	.	68[16.7 µM]
CN(CCOc1ccc(-c2ccn(S(=O)(=O)c3ccc(Cl)cc3)n2)cc1)c1ccccn1	.	/	.	/	60.0
C[C@@H]1CN([C@@H](C)CO)C(=O)c2cc(C3=CCCC3)cnc2O[C@@H]1CN(C)Cc1ccc(F)cc1	/	.	.	.	.
COc1cc2c(cc1OC)C1CCN3C(=O)CCC3N1CC2 (centres undefined)	.	.	/	.	.
COc1cc2c(cc1OC)C(=O)N1[C@H]3c4ccccc4OC[C@@H]3[C@H](c3ccccc3)[C@]1(C)C(=O)N2	/	/	/	.	66.4
C=C1C(=O)[C@]23C[C@H]1CCC2[C@]1(C)C(=O)CC[C@@](C)(C(=O)O)C1C[C@@H]3O (some centres undefined)	/	.	.	93	.
C[C@H]1CN([C@@H](C)CO)C(=O)Cc2cc(NC(=O)CCCN(C)C)ccc2O[C@@H]1CN(C)Cc1ccc(Oc2ccccc2)cc1	/	.	.	.	.
